We go through four molecules from PubChem BioAssay (EPA / NIEHS).

Calls of active or inactive are those of the source. How the source made its calls: active means hit-call score of the fitted dose curve at least 0.9, where 1 is the maximum; inactive means score below 0.9.

Common to all, as to conditions: mRNA level, 48 h; actives raise or lower the signal
Read-out in experiment [1]: CYP2E1 (gene 1571)
Kind of experiment: LTEA_HepaRG_CYP2E1: Life Technologies and Expression Analysis (LTEA) Assay for CYP2E1 using HepaRG (AID 2283485). The essentials: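 CYP2E1 transcript was measured by TaqMan qRT-PCR in human HepaRG cultures after 48 h chemical exposure (top 100 uM, half-log steps, 0.5% DMSO vehicle). Housekeeping-gene normalization; gain or loss fitted relative to DMSO baseline.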

Read-out in experiment [2]: DNA damage-inducible transcript 3 (DDIT3), DDIT3 (gene 1649)
Kind of experiment: LTEA_HepaRG_DDIT3: Life Technologies and Expression Analysis (LTEA) Assay for DNA damage-inducible transcript 3 (DDIT3) using HepaRG (AID 2283488). The essentials:
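qRT-PCR readout (Fluidigm TaqMan), housekeeping-normalized to ACTB, GAPDH, POLR2A. HepaRG cells, 48 h exposure, 8-point half-log series from 100 uM in 0.5% DMSO, duplicates. Gain or loss of signal fitted against DMSO baseline.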

Read-out in experiment [3]: Ezrin (EZR), EZR (gene 7430)
The experiment is described as follows: LTEA_HepaRG_EZR: Life Technologies and Expression Analysis (LTEA) Assay for Ezrin (EZR) using HepaRG (AID 2283491). The essentials: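 Read-out is EZR transcript level by qRT-PCR, normalized to three housekeeping genes and fitted bidirectionally against the DMSO control. Human HepaRG cells received test chemicals for 48 h at eight half-log concentrations up to 100 uM in 0.5% DMSO.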

Read-out in experiment [4]: Cytochrome P450 3A7 (Homo sapiens) (UniProt P24462)
Kind of experiment: LTEA_HepaRG_CYP3A7: Life Technologies and Expression Analysis (LTEA) Assay for CYP3A7 using HepaRG (AID 2283492). The essentials:
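qRT-PCR of CYP3A7 in HepaRG lysates after 48 h treatment; concentration-response (8 points, max 100 uM) analysed bidirectionally relative to 0.5% DMSO controls.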

Read-out in experiment [5]: CYP3A5 (gene 1577)
Kind of experiment: LTEA_HepaRG_CYP3A5: Life Technologies and Expression Analysis (LTEA) Assay for CYP3A5 using HepaRG (AID 2283493). The essentials: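 qRT-PCR read-out: CYP3A5 transcript in HepaRG lysates, housekeeping-normalized (ACTB/GAPDH/POLR2A), fitted bidirectionally against 0.5% DMSO baseline. Exposure 48 h, eight half-log concentrations up to 100 uM, duplicates.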

Read-out in experiment [6]: Fatty Acid-Binding Protein 1 (FABP1), FABP1 (gene 2168)
The experiment is described as follows: LTEA_HepaRG_FABP1: Life Technologies and Expression Analysis (LTEA) Assay for Fatty Acid-Binding Protein 1 (FABP1) using HepaRG (AID 2283494). The essentials: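 qRT-PCR readout of FABP1 transcript (normalized to three housekeeping genes) after 48 h chemical exposure of HepaRG cells; eight concentrations, half-log steps, max 100 uM, 0.5% DMSO vehicle; gain or loss fitted relative to DMSO baseline.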

Read-out in experiment [7]: Cytochrome P450 7A1 (Homo sapiens) (UniProt P22680)
Kind of experiment: LTEA_HepaRG_CYP7A1: Life Technologies and Expression Analysis (LTEA) Assay for Cytochrome P450 7A1 (CYP7A1) using HepaRG (AID 2283496). The essentials: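 Using 0.5% DMSO as vehicle and baseline, chemicals were tested in duplicate over an 8-point range from 100 uM on HepaRG cells for 48 h; qRT-PCR signals were normalised to ACTB, GAPDH and POLR2A.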

Read-out in experiment [8]: Glutathione S-Transferase (GSTA2), GSTA2 (gene 2939)
The experiment is described as follows: LTEA_HepaRG_GSTA2: Life Technologies and Expression Analysis (LTEA) Assay for Glutathione S-Transferase (GSTA2) using HepaRG (AID 2283497). The essentials: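 qRT-PCR readout of GSTA2 transcript, normalized to three housekeeping genes, fitted bidirectionally against 0.5% DMSO baseline. Differentiated HepaRG cells received compound for 48 h at 8 concentrations (top 100 uM, half-log steps).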

Read-out in experiment [9]: Glutamate-cysteine ligase catalytic (GCLC), GCLC (gene 2729)
Kind of experiment: LTEA_HepaRG_GCLC: Life Technologies and Expression Analysis (LTEA) Assay for Glutamate-cysteine ligase catalytic (GCLC) using HepaRG (AID 2283498). The essentials: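 HepaRG, 48 h exposure, 8-pt half-log series from 100 uM, 0.5% DMSO vehicle; TaqMan qRT-PCR for GCLC mRNA, housekeeping-normalized; bidirectional curve fit vs DMSO baseline.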

Read-out in experiment [10]: growth arrest and DNA damage 45 (GADD45G), GADD45G (gene 10912)
Kind of experiment: LTEA_HepaRG_GADD45G: Life Technologies and Expression Analysis (LTEA) Assay for growth arrest and DNA damage 45 (GADD45G) using HepaRG (AID 2283499). The essentials: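 Concentration-response in HepaRG: 48 h dosing, 0.5% DMSO, highest level 100 uM. GADD45G expression by qRT-PCR, normalised to endogenous controls; bidirectional fit to DMSO.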

Read-out in experiment [11]: Glutamate-cysteine ligase regulatory (GCLM), GCLM (gene 2730)
Kind of experiment: LTEA_HepaRG_GCLM: Life Technologies and Expression Analysis (LTEA) Assay for Glutamate-cysteine ligase regulatory (GCLM) using HepaRG (AID 2283500). The essentials:
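HepaRG, 48 h dosing, 100 uM top, half-log x8, 0.5% DMSO vehicle. Readout: GCLM mRNA by TaqMan qRT-PCR, housekeeping-normalized (ACTB/GAPDH/POLR2A). Curves fit bidirectionally vs DMSO baseline.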

Read-out in experiment [12]: Heat shock 70 kDa protein 1 (HSPA1A), gene 3303
Kind of experiment: LTEA_HepaRG_HSPA1A: Life Technologies and Expression Analysis (LTEA) Assay for Heat shock 70 kDa protein 1 (HSPA1A) using HepaRG (AID 2283502). The essentials: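 HepaRG, 48 h exposure, 8-pt half-log CRC from 100 uM in 0.5% DMSO, duplicates. Readout: TaqMan qRT-PCR of HSPA1A mRNA, housekeeping-normalized (ACTB/GAPDH/POLR2A). Bidirectional fit vs 0.5% DMSO baseline.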

Read-out in experiment [13]: Hypoxia-inducible factor 1-alpha (Homo sapiens) (UniProt Q16665)
Kind of experiment: LTEA_HepaRG_HIF1A: Life Technologies and Expression Analysis (LTEA) Assay for Hypoxia-inducible factor 1 (HIF1A) Trancription factor using HepaRG (AID 2283503). The essentials: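 Gain- or loss-of-signal HIF1A mRNA changes are fitted against a DMSO baseline. HepaRG cultures receive eight concentrations, highest 100 uM, for 48 h in serum-free induction medium with 0.5% DMSO.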

Read-out in experiment [14]: 3-Hydroxy-3-Methylglutaryl-CoA Synthase 2 (HMGCS2), HMGCS2 (gene 3158)
Kind of experiment: LTEA_HepaRG_HMGCS2: Life Technologies and Expression Analysis (LTEA) Assay for 3-Hydroxy-3-Methylglutaryl-CoA Synthase 2 (HMGCS2) using HepaRG (AID 2283504). The essentials: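 This steatosis marker was read as HMGCS2 mRNA change in HepaRG cells treated 48 h with up to 100 uM chemical. Normalisation used housekeeping genes; activity in either direction was fitted relative to 0.5% DMSO vehicle.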

Read-out in experiment [15]: Cytochrome P450 3A4 (Homo sapiens) (UniProt P08684)
Kind of experiment: LTEA_HepaRG_CYP3A4: Life Technologies and Expression Analysis (LTEA) Assay for CYP3A4 using HepaRG (AID 2283487). The essentials:
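HepaRG, 48 h exposure, 8-pt CRC from 100 uM (half-log), 0.5% DMSO, duplicates; serum-free induction medium. Readout: CYP3A4 mRNA, qRT-PCR, ACTB/GAPDH/POLR2A normalization. Bidirectional fit vs DMSO.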

Read-out in experiment [16]: Cytochrome P450 4A22 (Homo sapiens) (UniProt Q5TCH4)
The experiment is described as follows: LTEA_HepaRG_CYP4A22: Life Technologies and Expression Analysis (LTEA) Assay for Cytochrome P450 4A22 (CYP4A22) using HepaRG (AID 2283495). The essentials:
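Concentration-response (8 points, max 100 uM, 0.5% DMSO) in human HepaRG liver cells after 48 h exposure. CYP4A22 mRNA by TaqMan qRT-PCR with housekeeping-gene normalization.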

Read-out in experiment [17]: Glutathione S-transferase M3 (GSTM3), GSTM3 (gene 2947)
Kind of experiment: LTEA_HepaRG_GSTM3: Life Technologies and Expression Analysis (LTEA) Assay for Glutathione S-transferase M3 (GSTM3) using HepaRG (AID 2283501). The essentials: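 Expression of GSTM3 is determined by qRT-PCR in human liver HepaRG cells treated 48 h with an 8-point half-log range from 100 uM in 0.5% DMSO.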

Read-out in experiment [18]: Pro-epidermal growth factor (Homo sapiens) (UniProt P01133)
The experiment is described as follows: LTEA_HepaRG_EGF: Life Technologies and Expression Analysis (LTEA) Assay for Epidermal growth factor (EGF) using HepaRG (AID 2283489). The essentials:
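Concentration-response mRNA assay: HepaRG cells dosed 48 h (max 100 uM, 0.5% DMSO), EGF measured by qRT-PCR and normalized to ACTB/GAPDH/POLR2A.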

Read-out in experiment [19]: Early growth response protein 1 (EGR1) transcription factor, EGR1 (gene 1958)
The experiment is described as follows: LTEA_HepaRG_EGR1: Life Technologies and Expression Analysis (LTEA) Assay for Early growth response protein 1 (EGR1) transcription factor using HepaRG (AID 2283490). The essentials: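 HepaRG, 48 h exposure, 8-pt half-log series from 100 uM, 0.5% DMSO vehicle; EGR1 transcript by TaqMan qRT-PCR (Fluidigm array), housekeeping-normalized; bidirectional fit relative to DMSO baseline.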

Cytochrome P450 3A7 (Homo sapiens), sequence (P24462 whole entry, looked up): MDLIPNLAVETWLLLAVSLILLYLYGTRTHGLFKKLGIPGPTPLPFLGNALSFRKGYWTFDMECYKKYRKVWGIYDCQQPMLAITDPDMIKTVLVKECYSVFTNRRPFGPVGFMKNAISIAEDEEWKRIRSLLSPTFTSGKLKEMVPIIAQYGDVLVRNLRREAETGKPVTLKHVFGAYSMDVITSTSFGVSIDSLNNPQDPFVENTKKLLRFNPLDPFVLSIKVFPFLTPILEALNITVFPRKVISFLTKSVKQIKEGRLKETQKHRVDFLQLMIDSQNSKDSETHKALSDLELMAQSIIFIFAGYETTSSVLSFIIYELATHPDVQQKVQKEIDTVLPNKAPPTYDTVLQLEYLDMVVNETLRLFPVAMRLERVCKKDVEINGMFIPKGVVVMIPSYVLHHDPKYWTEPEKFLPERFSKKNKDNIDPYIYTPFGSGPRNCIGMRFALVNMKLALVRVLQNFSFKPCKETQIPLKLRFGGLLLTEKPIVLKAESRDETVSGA
Hypoxia-inducible factor 1-alpha (Homo sapiens), sequence (Q16665 whole entry, looked up): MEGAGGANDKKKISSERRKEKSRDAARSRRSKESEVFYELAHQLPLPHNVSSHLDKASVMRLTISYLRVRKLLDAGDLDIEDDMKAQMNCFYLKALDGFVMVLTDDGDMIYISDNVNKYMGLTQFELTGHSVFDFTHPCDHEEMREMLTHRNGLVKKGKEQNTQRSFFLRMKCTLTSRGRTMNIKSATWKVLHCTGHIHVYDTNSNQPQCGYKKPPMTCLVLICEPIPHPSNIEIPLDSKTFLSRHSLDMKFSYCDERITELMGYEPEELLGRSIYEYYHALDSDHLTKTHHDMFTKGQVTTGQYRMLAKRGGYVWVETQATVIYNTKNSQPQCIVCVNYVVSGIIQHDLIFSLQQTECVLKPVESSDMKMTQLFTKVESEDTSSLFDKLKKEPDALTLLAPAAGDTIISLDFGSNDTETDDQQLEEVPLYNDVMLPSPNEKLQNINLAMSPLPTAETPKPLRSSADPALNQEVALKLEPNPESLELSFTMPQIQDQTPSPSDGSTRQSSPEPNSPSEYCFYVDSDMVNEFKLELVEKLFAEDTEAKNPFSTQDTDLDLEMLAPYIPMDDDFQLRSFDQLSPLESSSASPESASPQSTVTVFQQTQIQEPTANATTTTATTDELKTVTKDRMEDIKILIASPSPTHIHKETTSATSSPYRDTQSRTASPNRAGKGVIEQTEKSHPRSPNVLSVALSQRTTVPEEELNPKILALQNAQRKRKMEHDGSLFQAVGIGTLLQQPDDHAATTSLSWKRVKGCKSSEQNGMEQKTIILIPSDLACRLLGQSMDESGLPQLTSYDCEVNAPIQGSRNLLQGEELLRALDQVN
Cytochrome P450 3A4 (Homo sapiens), sequence (P08684 whole entry, looked up): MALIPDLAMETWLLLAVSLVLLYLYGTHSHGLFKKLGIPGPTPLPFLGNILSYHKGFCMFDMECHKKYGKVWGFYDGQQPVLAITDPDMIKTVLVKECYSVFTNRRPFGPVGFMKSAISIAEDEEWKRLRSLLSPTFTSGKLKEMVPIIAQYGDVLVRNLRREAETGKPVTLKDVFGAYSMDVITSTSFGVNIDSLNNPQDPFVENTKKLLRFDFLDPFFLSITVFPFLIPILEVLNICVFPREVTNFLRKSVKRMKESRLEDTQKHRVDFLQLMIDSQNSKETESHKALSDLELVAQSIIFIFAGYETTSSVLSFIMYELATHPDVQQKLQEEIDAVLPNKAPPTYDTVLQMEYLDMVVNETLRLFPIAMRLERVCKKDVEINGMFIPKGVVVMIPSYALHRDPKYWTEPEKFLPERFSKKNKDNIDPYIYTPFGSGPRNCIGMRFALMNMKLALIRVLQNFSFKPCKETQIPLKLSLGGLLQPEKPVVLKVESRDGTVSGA

For orientation: AC50 means the concentration at which the activity in the assay is half-maximal. With `ClC1=C(Cl)[C@]2(Cl)[C@@H]3[C@H]4C[C@H]([C@@H]5O[C@H]45)[C@@H]3[C@@]1(Cl)C2(Cl)Cl`, the AC50 in experiment [1] was 22.6 µM (active); in experiment [2] it was 50 µM (active); in [4] it was 2.94 µM (active); in experiment [6] it was 1.86 µM (active); in [7] it was 17.4 µM (active); in experiment [8] it was 32.6 µM (active). The AC50 in experiment [14] is 30.5 µM (active). Further, the molecule was classed as inactive in experiment [3], in experiment [5], in [9], in [10], in experiment [11] and in experiment [12]. For the same molecule, in [13], the molecule was classed as inactive.

Consider `CC(C)(c1ccccc1)c1ccc(O)cc1`, for which the outcome in experiment [1], in experiment [15], in experiment [3], in [4], in experiment [5] and in experiment [6] was inactive. Also, the molecule was classed as inactive in experiment [16], in [9], in experiment [10], in experiment [11], in [17] and in experiment [12]. In addition, the outcome in experiment [13] and in experiment [14] was inactive. Moreover, the AC50 in experiment [7] is 88.7 µM (active); in [8], 87.3 µM (active).

Consider `O=S(=O)(O)C(F)(F)C(F)(F)C(F)(F)C(F)(F)C(F)(F)C(F)(F)F`, for which the molecule was classed as inactive in experiment [1], in [18], in [19], in experiment [3], in experiment [5] and in [7]. Further, the molecule was called inactive in experiment [8], in [9], in experiment [11] and in experiment [12]. The AC50 in experiment [4] was 20.9 µM (active); in experiment [6], 9.02 µM (active); in experiment [10] it was 3.41 µM (active); in [13], 4.59 µM (active); in experiment [14], 30.1 µM (active).

For the molecule `Oc1ccc(C(c2ccc(O)cc2)(C(F)(F)F)C(F)(F)F)cc1`, the AC50 in experiment [1] is 79.4 µM (active); in experiment [5], 80.2 µM (active); in [6], 92.5 µM (active); in experiment [7] it was 89.6 µM (active); in [8] it was 79.5 µM (active); in [12] it was 72.8 µM (active). Besides, the results for the AC50 in [13] and in experiment [14] were 83.5 µM (active) and 79.4 µM (active), respectively. Further, the outcome in experiment [3], in experiment [4], in experiment [16], in experiment [9], in experiment [10] and in [11] was inactive.
